# Laboratory results from PubChem BioAssay (NCI).
# The panel holds about 83,000 compounds, 20% with a hit somewhere; the sample as a whole holds those more often.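 Results are percent growth after 48 hours of single-concentration exposure. 100 means growth as in untreated cells, lower positive values show inhibition; negative values down to -100 show cell death.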 Unmarked numbers belong to inactive results. Activity calls are given as the source filed them. Rule for the calls: active = growth percent below 10; inactive = the rest.
# Tested on: MDA-MB-468 breast
# Assay: NCI-60 one-dose screen, 48 h (100 = growth as untreated, 0 = no growth, -100 = all killed)
# Conditions: 10 µM unless noted
row,Compound,growth
1,Nc1ccc2ccc(NS(=O)(=O)N3CCCCC3)cc2c1,7.79% (active)
2,CN(C)c1ccc2nc3ccc(=N)cc-3sc2c1,38.6%
3,FC(F)(F)c1cc(Nc2cccc(Oc3ccc(NC4=NCCN4)nc3)c2)ccc1Cl,-37.6% (active)
4,C#CCOCC1CN(C)C(=O)O1 (configuration not stated),118%
5,COc1cc2c3c(c(=O)oc2cc1OS(=O)(=O)c1ccc(C(F)(F)F)cc1)CCCCC3,67%
6,O=C(/C=C/C12c3ccccc3C(c3ccccc31)C1C(=O)NC(=O)C12)c1ccc(Br)cc1 (configuration not stated),42.7%
7,O=C(CN1C(=O)c2ccccc2S1(=O)=O)Nc1nc(-c2cc3ccccc3oc2=O)cs1,100%
8,COc1cc(Cl)cc(-c2nn(-c3cccc(NC(=O)Nc4cccc(C(F)(F)F)c4)c3)cc2-c2ccncc2)c1,6.89% (active)
9,COc1ccc(C(C)C=O)cc1 (configuration not stated),134%
10,N#CC1=C(N)Oc2nc[nH]c(=O)c2C1c1cccs1 (configuration not stated),99.3%
11,COc1ccc(/C(C)=C(/c2ccc(OCCCN(C)C)cc2)c2ccc(OC(=O)c3ccccc3)cc2)cc1,94.9%
12,COc1ccc2cc(-c3ccc(-c4ccc(C(=N)N)cc4)s3)ccc2c1,98.2%
13,ClCC#CCSc1ncnc2c1ncn2CC#CCCl,-57.2% (active)
14,O=C(/C(=C/c1ccc([N+](=O)[O-])cc1)SCc1ccc(Cl)cc1)c1ccc(F)cc1,77.2%
15,Cn1cc(-c2nnc(-c3cn(C)c4ncccc34)o2)c2ccccc21,-11.4% (active)
16,CC(=O)OCC(OC(C)=O)C(OC(C)=O)C(OC(C)=O)C(OC(C)=O)C(/C=N/Nc1ccccc1)=N/Nc1ccccc1 (configuration not stated),46.4%
17,O=C(O)C#Cc1ccc(Cl)cc1,101%
18,Nc1ccc(NC(=O)c2ccccc2)c2c1C(=O)c1ccccc1C2=O,107%
19,COc1cc(/C=C/CO)cc(OC)c1O[C@@H]1O[C@H](CO)[C@@H](O)[C@H](O)[C@H]1O,91.9%
20,Oc1cccc2ccc(-c3nnc(SCc4ccc(O)c5ncccc45)o3)nc12,0.74% (active)
21,C=C1C(=O)O[C@H]2[C@H]1CC/C(COC(=O)NCc1ccc(Cn3c(=O)sn(CCCCC)c3=O)cc1)=C\CC[C@@]1(C)O[C@@H]21,3.66% (active)
22,O=C(Nc1ccccc1F)Nc1ccccc1Cl,76%
23,O=C(Nc1cccc(-n2cc(-c3ccncc3)c(-c3ccc(Cl)c(O)c3)n2)c1)Nc1cccc(C(F)(F)F)c1,10.5%
24,COc1ccc(-c2nn(-c3ccccc3)cc2/C=C/C(=O)NNC(=O)Nc2ccc(C)cc2)cc1,102%
25,CCN(CC)CCOc1ccc(-c2c(-c3ccccc3)c(=O)oc3ccccc23)cc1,72.9%
26,CN1CCN(CCNC(=O)c2cccc(CN3c4cccc5c4C(=Cc4cccnc43)N(C)C5=O)c2)CC1,24.4%
27,CCOC(=O)Nc1ccc2nc(Sc3ccc(Cl)cc3)sc2c1,0.385% (active)
